Bioassay records deposited in PubChem BioAssay by Broad Institute.
This is a sample that favours compounds with a hit; in the whole collection about 1.8% have one here.
GSIS activator: primary screen for activators of insulin secretion dependent on glucose, INS-1E cells, GLuc reporter luminescence. INS-1E GLuc reporter insulin secretion, 2-3 h. activation, % at 16.6 µM. 370,000 compounds, 0.61% hits;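 active = lowest replicate activation of at least 40%, so every replicate reaches that level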;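 also: 0% = median of neutral control wells and 100% = median of IBMX positive control wells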
EWS-Fli inh: inhibitors of EWS/Fli oncoprotein transcriptional activity; A673 NR0B1-luciferase reporter, viability-normalised; AID 651661; 350,000 compounds, 0.67% hits; inhibition, % at 12.6 µM;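 active = mean inhibition of at least 50% after viability correction, with every replicate also passing that limit; inconclusive = mean reaches 50% but only one of two replicates passes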;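 also: firefly luciferase signal divided by Alamar Blue viability fluorescence both relative to DMSO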
CFTR F508del cor: CFTR F508del correction in bronchial cells; CFBE cells, YFP halide quenching; stimulated with forskolin plus potentiator P3; % fluorescence drop versus neutral controls; activity (quench increase), % at 7.58 µM; 350,000 compounds, 0.36% hits;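 active = mean added fluorescence quench of at least 8% versus neutral control, with both replicates also reaching 8%; inconclusive = only one of the mean or replicate conditions met; inactive = mean below 8% and not both replicates reaching 8%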;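 also: cells transiently co-express mutant CFTR-F508del with the halide-sensitive YFP; corrector assay measuring rescue of mutant channel to the surface after 24 h compound exposure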
RAD52 inh: RAD52 (human) annealing inhibition | recombinant RAD52 DNA annealing, FRET fluorescence | P43351 | inhibition, % at 18.7 µM | 360,000 compounds, 0.46% hits;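 active = every replicate showing at least 50% inhibition; inconclusive = mean inhibition at least 50% but not in every replicate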
LGR2 inh: inhibitors of bursicon-induced Drosophila LGR2 receptor cAMP signaling; HEK293 LGR2, CRE-luciferase, bursicon-stimulated, 4 h; inhibition, % at 9.99 µM; 380,000 compounds, 0.35% hits;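 active = drop in luminescence signal, shown as inhibition above about 50% in the replicate tests, limit read from the data, passing the limit was not always enough; inconclusive = probably only some replicates passing the limit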;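 also: agonist challenge used bursicon conditioned medium at about half maximal strength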
RAD54 branch: inhibitors of human RAD54 branch migration | 360,000 compounds, 0.14% hits | RAD54 Holliday junction branch migration, FAM/BHQ fluorescence | Q92698 | AID 602329 | inhibition, % at 10.4 µM;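 active = mean normalized replicate activity at least 40 and at least half of replicates scoring 40 or more; inconclusive = only one of the two criteria met; inactive = mean below 40 and under half of replicates reaching 40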;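 also: 0% = median of neutral control wells and 100% = median of positive control wells; inhibitors cause a drop in the FAM fluorescence signal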
Target sequence (Q92698 whole entry, looked up): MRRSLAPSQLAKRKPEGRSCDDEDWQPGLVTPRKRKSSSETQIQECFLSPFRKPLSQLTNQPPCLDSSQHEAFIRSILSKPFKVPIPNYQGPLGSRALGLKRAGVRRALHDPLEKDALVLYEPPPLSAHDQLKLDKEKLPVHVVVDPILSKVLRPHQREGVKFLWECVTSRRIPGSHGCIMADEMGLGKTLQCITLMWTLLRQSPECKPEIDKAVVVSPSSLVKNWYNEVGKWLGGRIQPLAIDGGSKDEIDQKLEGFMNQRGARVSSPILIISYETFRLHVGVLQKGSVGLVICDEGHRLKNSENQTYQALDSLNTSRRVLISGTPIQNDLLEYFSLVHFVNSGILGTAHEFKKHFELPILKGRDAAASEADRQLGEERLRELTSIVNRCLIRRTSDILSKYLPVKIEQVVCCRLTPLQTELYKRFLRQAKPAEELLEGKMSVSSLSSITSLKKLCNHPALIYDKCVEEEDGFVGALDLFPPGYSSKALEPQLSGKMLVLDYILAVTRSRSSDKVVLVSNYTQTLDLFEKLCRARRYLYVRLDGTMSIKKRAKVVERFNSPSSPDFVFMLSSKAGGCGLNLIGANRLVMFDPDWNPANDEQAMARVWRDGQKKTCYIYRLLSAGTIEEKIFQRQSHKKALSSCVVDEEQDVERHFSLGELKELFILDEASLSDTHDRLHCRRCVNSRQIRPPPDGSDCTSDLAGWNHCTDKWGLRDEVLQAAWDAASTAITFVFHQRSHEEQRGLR
Numbers without * were called inactive; ? = inconclusive; / = no result given; ! = not active in a repeat.

SMILES | GSIS activator | EWS-Fli inh | CFTR F508del cor | RAD52 inh | LGR2 inh | RAD54 branch
COc1ccc(OC)c(C(=O)c2ccc([N+](=O)[O-])cc2)c1 | 57.6* | -2.9 | -3.6 | -2.5 | 1.1 | 7.0
C/C=C/Cn1c(N(C)Cc2ccccc2)nc2c1c(=O)[nH]c(=O)n2C | 46.5* | 11.3 | -2.1 | -38.8 | -4.6 | -3.5
C(=NN1CCCCCC1)c1ccc2ccccc2n1 | 7.1 | 88.4* | -1.5 | -24.0 | 97.6* | -6.7
COc1ccc(NC(=O)N2CCCCN3[C@H](CO)[C@@H](c4ccc(-c5ccccc5F)cc4)[C@H]3C2)cc1 | -4.6 | 10.3 | -4.6 | 51.5* | 0.2 | 5.2
COc1cccc(-c2ccc(SCC(=O)NC3CCCCC3)nn2)c1 | 0.5 | -13.5 | 1.9 | -0.8 | 9.4 | 7.3
Cc1ccccc1Nc1c(-c2ccncc2)nc2ccc(Cl)cn12 | 40.1* | 14.5 | -0.2 | -18.2 | 32.4 | /
COC(=O)/C(=C1/Oc2cc(C)oc(=O)c2S1)C(F)(F)F | 0.8 | 54.4* | -3.2 | -14.9 | 41.7 | -8.1
CC(C)(C)CN1CCC(Oc2cccc(C(=O)N3CCC[C@H]3CO)c2)CC1 | 16.0 | 2.2 | 2.7 | -19.9 | 14.2 | 1.7
COc1ccc(NC(=O)N2CCCCN3[C@H](CO)[C@H](c4ccc(-c5ccccc5F)cc4)[C@H]3C2)cc1 | -15.6 | 13.0 | -1.7 | 56.6* | -4.1 | 21.7
Oc1ccc[n+](CCCCC[n+]2cccc(O)c2)c1 | 16.8 | 1.4 | 3.6 | -12.2 | -2.2 | -2.5
CCOCCCNC(=O)/C(C#N)=C/c1ccc([N+](=O)[O-])o1 | -3.0 | 44.2 | 1.4 | -39.6 | ? | 7.1
F[B-](F)(F)COCc1ccccc1Br | 55.7* | 9.9 | 3.9 | -24.8 | -40.5 | -2.9
NC(=S)NN=Cc1nccc2ccccc12 | 22.4 | 11.0 | 9.7* | 9.6 | 18.4 | 2.6
CCC(=O)N(C)C[C@H]1Oc2ncc(C#CCC(C)C)cc2C(=O)N([C@@H](C)CO)C[C@H]1C | 11.3 | 2.5 | 0.0 | -1.1 | -1.7 | 2.9
CN(C(=O)COc1ccccc1C(=O)NCCOc1ccccc1)c1ccccc1 | -58.2 | / | / | -0.5 | 87.7* | /
CCOc1cccc2sc(N(CCCN(C)C)C(=O)c3ccc(S(=O)(=O)N(C)Cc4ccccc4)cc3)nc12 | -58.5 | 21.1 | -2.0 | 41.8 | -0.6 | 9.8
COc1cccc(/C=N/NC(=S)Nc2cccc(C(=O)O)c2)c1O | 6.9 | 61.2* | 0.6 | -42.7 | 65.9* | /
CN(C)c1ccc2c(c1)[C@@H]1C[C@@H](CC(=O)NCc3ccc(Oc4ccccc4)cc3)O[C@@H](CO)[C@@H]1O2 | -10.3 | 51.2* | 6.2 | 33.3 | / | -5.9
CCCCC#Cc1ccccc1COC[B-](F)(F)F | 73.0* | -0.2 | 0.2 | -2.8 | -56.5 | /
O=C(COc1ccccc1Br)N1CCNC1=O | 0.9 | 3.9 | 1.0 | -5.5 | 14.7 | 3.0
N#Cc1ccc(-c2ccc(C3[C@@H]4CN(C(=O)c5ccc6c(c5)OCO6)C[C@H]3N4)cc2)cc1 (stereo partly drawn) | 6.9 | -7.8 | 2.4 | 56.2*! | 2.3 | /
CCN(Cc1ccccc1)S(=O)(=O)c1c[nH]c(C(=O)OC)c1 | -1.1 | -1.5 | -0.4 | -7.7 | -2.7 | -6.0
COc1cccc(/C=N/NC(=O)c2ccc(-c3ccccc3)cc2)c1O | / | / | / | / | / | -5.1
O=C(C#Cc1ccccc1)Nc1ccccc1F | 22.0 | -7.6 | -0.6 | -16.1 | -23.6 | -2.8
O=C1c2ccccc2-c2onc3c(N4CCN(CCO)CC4)cc(N4CCN(C(=O)c5ccco5)CC4)c1c23 | -8.1 | -1.6 | -1.0 | -41.7 | 13.6 | 30.9
SMILES | GSIS activator | EWS-Fli inh | CFTR F508del cor | RAD52 inh | LGR2 inh | RAD54 branch
O=C(NN1C(=O)C2C3C=CC(C3)C2C1=O)c1ccccc1 (stereo not drawn) | 8.3 | 0.9 | 0.5 | -15.5 | -3.9 | /
CCN(CC(=O)Nc1c(F)cccc1F)C(=O)C1CC1 | -1.6 | 0.1 | 8.4* | -3.7 | 4.2 | -13.0
CCc1n[n+](CC(=O)c2ccccc2)c(N)s1 | 4.6 | 59.5* | -3.7 | -7.4 | 80.9* | /
O=C(CCN1C(=O)S/C(=C\c2ccccc2)C1=O)N1CCCCC1 | -8.7 | -42.4 | 0.5 | -6.4 | -6.0 | 8.5
Cc1ccc(CONC(=O)c2ccccc2)cc1 | 12.9 | -83.8 | 1.7 | -6.6 | -24.9 | 7.0
Cn1c(=O)[nH]c(=O)c2c1nc(N1CCCC1)n2CCO | -0.4 | 7.3 | 1.4 | -2.2 | 2.3 | -3.5
CCOC1=C2CN(S(=O)(=O)c3ccc(C)cc3)C(c3cccc(Cl)c3)CC2N(S(=O)(=O)c2ccc(C)cc2)C(c2ccncc2)C1 (stereo not drawn) | -23.2 | 17.9 | 3.2 | 0.4 | 9.8 | /
COc1cc(OC)cc(-c2nc3ccccc3c(=O)n2OC(=O)c2ccc(C)c(C)c2)c1 | -5.5 | -3.4 | 9.1* | -12.9 | 5.0 | /
COC(=O)c1ccccc1NC(=O)CSc1nc(-c2ccco2)cc(C(F)(F)F)n1 | 0.2 | 51.4* | -1.5 | -24.3 | 8.2 | -0.8
CCCN1CCN(CCCNC(=O)c2cc3c(=O)oc4ccc(C)cc4c3s2)CC1 | 2.7 | 3.3 | -2.7 | -9.3 | 6.6 | 16.1
C[C@@H]1CN([C@@H](C)CO)C(=O)Cc2cc(NS(C)(=O)=O)ccc2O[C@H]1CN(C)CC1CC1 | 17.7 | 0.4 | 1.9 | -0.6 | -2.0 | 2.9
CCCN(CCC)C(=O)C1CCC(CNS(=O)(=O)c2cccc3nsnc23)CC1 (stereo not drawn) | -4.8 | / | -1.1 | -2.4 | -3.6 | -7.3
CCOC(=O)c1[nH]c2ccc(OC)cc2c1NC(=O)/C=C/c1ccc2c(c1)OCO2 | 65.6* | / | / | / | 4.0 | /
Cc1ccc(-c2ccc(C3[C@H]4CNC[C@@H]3N4S(=O)(=O)c3cccc(C)c3)cc2)cc1 (stereo partly drawn) | -4.0 | 4.0 | -2.8 | 53.7*! | -1.1 | /
CN(C)c1ccc(C(=O)OCc2ccccc2)cc1 | / | / | / | / | / | -1.3
Cc1[nH]c(C)c(S(=O)(=O)NCCc2ccccc2)c1C(=O)N1CCCCC1 | 10.9 | 1.0 | 0.2 | -1.0 | -23.1 | -8.4
c1ccc2c(c1)[nH]c1ccccc12 | / | -11.3 | -3.5 | -0.8 | 13.6 | 5.1
